Experimental findings from PubChem BioAssay AID2284351 (EPA ToxCast) are described below.

SMILES strings stand for the structures. Calls of active or inactive are those of the source. Rule for the calls: active = hit-call score of the fitted dose curve at least 0.9, where 1 is the maximum; inactive = score below 0.9.

Chain of Peroxisome proliferator-activated receptor gamma (Homo sapiens) (P37231 whole entry, looked up): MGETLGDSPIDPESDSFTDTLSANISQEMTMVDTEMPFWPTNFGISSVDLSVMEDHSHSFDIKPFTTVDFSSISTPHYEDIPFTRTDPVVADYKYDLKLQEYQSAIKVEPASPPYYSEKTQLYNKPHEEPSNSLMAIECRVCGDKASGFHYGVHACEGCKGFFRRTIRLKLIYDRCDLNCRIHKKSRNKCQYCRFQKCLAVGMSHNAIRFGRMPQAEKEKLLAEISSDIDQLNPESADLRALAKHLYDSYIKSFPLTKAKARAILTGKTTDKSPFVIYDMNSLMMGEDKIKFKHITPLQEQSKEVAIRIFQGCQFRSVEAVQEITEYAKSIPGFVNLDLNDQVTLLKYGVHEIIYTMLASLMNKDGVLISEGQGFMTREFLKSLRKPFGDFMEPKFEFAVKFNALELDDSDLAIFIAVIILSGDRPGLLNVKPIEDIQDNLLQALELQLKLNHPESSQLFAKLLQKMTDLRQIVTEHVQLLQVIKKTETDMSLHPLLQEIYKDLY

This experiment has as its target Peroxisome proliferator-activated receptor gamma (Homo sapiens) (UniProt P37231). The experiment can be described thus: ATG_hPPARg_EcoTox2: Attagene TRANS-FACTORIAL EcoTox-2 HepG2 Assay for human Peroxisome Proliferator-activated Receptor gamma (PPARg). The procedure:
ATG_EcoTox2 is a cell-based, multiplexed assay created by modifying the existing Attagene TRANS-FACTORIAL system to include a panel of nuclear receptors from some or all the following species: human (Homo sapiens), african clawed frog (Xenopus laevis), rainbow trout (Oncorhynchus mykiss), japanese medaka (Oryzias latipes), and zebrafish (Danio rerio). The ECOTOX2-FACTORIAL format uses HepG2, a human liver cell line, with measurements taken at 24 hours after chemical dosing in a 24-well plate. ATG_hPPARg_EcoTox2 is one of 29 assay components calculated in the ATG_EcoTox2 assay. It is designed to make measurements of mRNA induction, a form of inducible reporter, as detected with fluorescence intensity signals by Reverse transcription polymerase chain reaction (RT-PCR) and Capillary electrophoresis technology.The assay endpoint ATG_hPPARg_EcoTox2 was analyzed in the positive analysis fitting direction relative to DMSO as the negative control and baseline of activity. Using a type of inducible reporter, measures of mRNA for gain-of-signal activity can be used to understand the reporter gene at the transcription factor-level as they relate to the gene PPARg. Furthermore, this assay endpoint can be referred to as a primary readout, because this assay has produced multiple assay endpoints where this one serves a reporter gene function. To generalize the intended target to other relatable targets, this assay endpoint is annotated to the nuclear receptor intended target family, where the subfamily is non-steroidal.
Human liver HepG2 cells are transiently transfected with multiple reporter transcription units (MRTUs) in 6-well plates using FuGene 6 reagent (Roche; 3 ml FuGene/1 mg DNA). The MRTU constructs are regulated by a cis-regulating element (promoter). Each RTU expresses a GAL4-UAS that regulates the transcription of a nearby target reporter gene sequence. A major difference between the CIS and TRANS system is that in CIS activities of endogenous TFs are measured, whereas the TRANS assay evaluates changes in activities of exogenous, chimeric NR-Gal4 proteins. […] At the end of 24 hour incubation, total RNA was isolated using TriZol reagent (Invitrogen). The isolated RNA is then reverse-transcribed using oligo(dT) primer and Mo-MLV reverse transcriptase (Invitrogen) with DNAse I (Ambion) treatment for 30 min. The one-tenth of the produced cDNA was amplified by PCR using Taq DNA polymerase (Invitrogen) and two reporter sequence-specific primers. The PCR products were fluorescently labeled by primer extension with 6-arboxyfluorescein (6-FAM) 5'-labeled reporter sequence-specific primer (2 min at 95 C, 20 s at 68 C and 10 min at 72 C) and these products were digested with 5U of HpaI (New England Biolabs) for 2h at 37 C. The fragments were purified using Qiaquick PCR columns (Qiagen), analyzed on an ABI 3130xL genetic analyzer (Applied Biosystems) with peak positions identified by using a set of X-rhodamine (ROX)-labeled MapMarker1000 molecular weight standards (BioVentures). The raw capillary electrophoresis data was processed using Attagraph software (Attagene).
Broadly, the AC50 is the concentration giving half of the maximal activity seen. `Cc1nc(-c2ccc(C(F)(F)F)cc2)sc1C(=O)NCc1ccc(OC(C)(C)C(=O)O)cc1`: the AC50 is 1.29 µM (active).
On the same count and under the same terms, as for `C=C(c1ccc(C(=O)O)cc1)c1cc2c(cc1C)C(C)(C)CCC2(C)C`, the figure is 1.1 µM (active); as for `CC(C)(Oc1ccc(C2CC2(Cl)Cl)cc1)C(=O)O` (configuration not stated), 37.3 µM (active).
`C[C@@H]1C[C@H]2[C@@H]3CCC4=CC(=O)C=C[C@]4(C)[C@@]3(F)[C@@H](O)C[C@]2(C)[C@@]1(O)C(=O)COP(=O)(O)O`: the outcome was inactive.
With `C[C@]12C=CC(=O)C=C1CC[C@@H]1[C@@H]2C(=O)C[C@@]2(C)[C@H]1CC[C@]2(O)C(=O)CO`, the compound was classed as inactive.
In the case of `CC(C)(Oc1ccc(Cl)cc1)C(=O)O`, the AC50 is 80.6 µM (active).
On to `CC(C)(Oc1ccc(CCNC(=O)c2ccc(Cl)cc2)cc1)C(=O)O`, for which the AC50 was 14 µM (active).
